# The supplement of paper PMC11732987, “Enantioselective OTUD7B fragment discovery through chemoproteomics screening and high-throughput optimisation” (Communications Chemistry, 2025)
# Unmarked numbers belong to inactive results.
# Key:
# Experiment in all cases: log2 ratio of Biotin-Ahx-Ub-VS probe labelling (fragment/DMSO); higher = less target engagement (more negative = stronger competition), active = hit call of the paper (q ≤ 0.05, log2 ratio ≤ -1)
# Conditions in all cases: compound concentration: 200 uM; treatment time: 3 h
# OTUD6B = target: T1, OTUD6B (UniProt Q8N6M0)
# T1 sequence (whole entry): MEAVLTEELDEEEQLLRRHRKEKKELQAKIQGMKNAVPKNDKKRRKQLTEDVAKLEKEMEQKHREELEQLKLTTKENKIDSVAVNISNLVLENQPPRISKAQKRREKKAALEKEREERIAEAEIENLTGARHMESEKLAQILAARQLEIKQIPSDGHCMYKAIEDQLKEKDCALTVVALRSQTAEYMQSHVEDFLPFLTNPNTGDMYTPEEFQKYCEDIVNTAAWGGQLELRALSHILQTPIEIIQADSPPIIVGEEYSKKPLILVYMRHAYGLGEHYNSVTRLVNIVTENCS
# Method in brief: (§1)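 HEK293T lysate, 495 µg per sample in Tris/CHAPS/IGEPAL buffer with protease inhibitors, was treated in triplicate with fragment at 200 µM or vehicle for 3 h and then with Biotin-Ahx-Ub-VS at 0.5 µM final for 1 h. Labelled DUBs were NeutrAvidin-enriched, digested with LysC and trypsin, and run by diaPASEF LC-MS/MS. Spectronaut label-free quantities were global-median-normalised, and values are average log2 fragment/vehicle ratios by unpaired t-test on proteins with ≥2 unique peptides.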
# OTUD7B = target: T2, OTUD7B (UniProt Q6GQQ9)
# T2 sequence (whole entry): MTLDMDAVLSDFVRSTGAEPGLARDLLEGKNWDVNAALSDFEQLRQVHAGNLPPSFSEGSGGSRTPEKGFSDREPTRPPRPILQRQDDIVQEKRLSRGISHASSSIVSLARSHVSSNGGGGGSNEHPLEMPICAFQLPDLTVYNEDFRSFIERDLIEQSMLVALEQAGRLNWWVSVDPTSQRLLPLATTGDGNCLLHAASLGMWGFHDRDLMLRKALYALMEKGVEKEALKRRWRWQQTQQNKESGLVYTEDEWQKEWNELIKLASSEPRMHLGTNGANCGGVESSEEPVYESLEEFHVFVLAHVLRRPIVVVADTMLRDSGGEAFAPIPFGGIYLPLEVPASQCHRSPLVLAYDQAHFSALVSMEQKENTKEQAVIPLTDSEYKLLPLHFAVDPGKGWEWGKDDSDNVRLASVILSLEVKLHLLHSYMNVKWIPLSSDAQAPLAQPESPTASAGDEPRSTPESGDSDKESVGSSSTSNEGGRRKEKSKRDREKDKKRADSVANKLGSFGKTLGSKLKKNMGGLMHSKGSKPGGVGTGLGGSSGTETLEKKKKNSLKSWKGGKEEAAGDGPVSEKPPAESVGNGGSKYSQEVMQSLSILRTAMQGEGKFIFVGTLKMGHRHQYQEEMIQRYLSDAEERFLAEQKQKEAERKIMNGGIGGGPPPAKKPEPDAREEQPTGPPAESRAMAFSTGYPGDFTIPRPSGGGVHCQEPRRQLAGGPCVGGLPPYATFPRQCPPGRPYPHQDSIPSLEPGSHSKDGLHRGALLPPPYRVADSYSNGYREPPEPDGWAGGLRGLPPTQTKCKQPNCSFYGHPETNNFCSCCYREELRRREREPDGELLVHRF
# Method in brief: as §1
# PRPF8 = PRPF8 (UniProt Q6P2Q9)
# Method in brief: as §1
# PSMD7 = target: T3, PSMD7 (UniProt P51665)
# T3 sequence (whole entry): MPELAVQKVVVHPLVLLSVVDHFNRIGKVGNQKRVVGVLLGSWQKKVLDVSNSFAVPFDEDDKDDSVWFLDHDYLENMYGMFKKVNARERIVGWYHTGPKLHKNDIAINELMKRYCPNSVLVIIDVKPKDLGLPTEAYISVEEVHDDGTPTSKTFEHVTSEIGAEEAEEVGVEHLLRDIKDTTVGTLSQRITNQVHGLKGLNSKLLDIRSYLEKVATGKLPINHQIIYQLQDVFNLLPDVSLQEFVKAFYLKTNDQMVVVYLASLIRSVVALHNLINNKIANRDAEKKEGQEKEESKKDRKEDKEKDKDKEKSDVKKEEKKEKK
# Method in brief: as §1
# UCHL1 = UCHL1 (UniProt P09936)
# UCHL1, sequence (P09936 whole entry, looked up): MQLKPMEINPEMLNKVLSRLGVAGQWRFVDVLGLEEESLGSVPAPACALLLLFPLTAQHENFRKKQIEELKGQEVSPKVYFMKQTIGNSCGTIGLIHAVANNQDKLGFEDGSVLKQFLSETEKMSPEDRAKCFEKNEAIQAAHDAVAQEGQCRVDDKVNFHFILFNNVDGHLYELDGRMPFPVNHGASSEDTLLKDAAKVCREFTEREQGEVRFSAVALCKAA
# Method in brief: as §1
# UCHL3 = target: T4, UCHL3 (UniProt P15374)
# T4 sequence (whole entry): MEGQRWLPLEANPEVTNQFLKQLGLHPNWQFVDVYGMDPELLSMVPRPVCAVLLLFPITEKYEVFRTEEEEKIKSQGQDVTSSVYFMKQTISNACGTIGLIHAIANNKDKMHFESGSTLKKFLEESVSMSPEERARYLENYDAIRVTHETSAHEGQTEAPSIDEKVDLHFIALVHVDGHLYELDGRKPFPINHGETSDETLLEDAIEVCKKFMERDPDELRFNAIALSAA
# Method in brief: as §1
# UCHL5 = target: T5, UCHL5 (UniProt Q9Y5K5)
# T5 sequence (whole entry): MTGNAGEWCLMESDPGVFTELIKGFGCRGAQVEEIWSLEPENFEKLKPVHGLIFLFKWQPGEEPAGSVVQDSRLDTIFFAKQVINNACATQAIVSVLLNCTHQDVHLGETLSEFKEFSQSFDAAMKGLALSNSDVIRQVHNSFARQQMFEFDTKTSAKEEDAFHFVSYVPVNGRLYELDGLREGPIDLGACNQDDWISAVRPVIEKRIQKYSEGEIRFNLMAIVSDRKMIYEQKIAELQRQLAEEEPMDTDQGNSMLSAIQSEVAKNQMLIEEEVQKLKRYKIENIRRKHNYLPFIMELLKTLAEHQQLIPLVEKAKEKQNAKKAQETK
# Method in brief: as §1
# USP10 = USP10 (UniProt Q14694)
# USP10, sequence (Q14694 whole entry): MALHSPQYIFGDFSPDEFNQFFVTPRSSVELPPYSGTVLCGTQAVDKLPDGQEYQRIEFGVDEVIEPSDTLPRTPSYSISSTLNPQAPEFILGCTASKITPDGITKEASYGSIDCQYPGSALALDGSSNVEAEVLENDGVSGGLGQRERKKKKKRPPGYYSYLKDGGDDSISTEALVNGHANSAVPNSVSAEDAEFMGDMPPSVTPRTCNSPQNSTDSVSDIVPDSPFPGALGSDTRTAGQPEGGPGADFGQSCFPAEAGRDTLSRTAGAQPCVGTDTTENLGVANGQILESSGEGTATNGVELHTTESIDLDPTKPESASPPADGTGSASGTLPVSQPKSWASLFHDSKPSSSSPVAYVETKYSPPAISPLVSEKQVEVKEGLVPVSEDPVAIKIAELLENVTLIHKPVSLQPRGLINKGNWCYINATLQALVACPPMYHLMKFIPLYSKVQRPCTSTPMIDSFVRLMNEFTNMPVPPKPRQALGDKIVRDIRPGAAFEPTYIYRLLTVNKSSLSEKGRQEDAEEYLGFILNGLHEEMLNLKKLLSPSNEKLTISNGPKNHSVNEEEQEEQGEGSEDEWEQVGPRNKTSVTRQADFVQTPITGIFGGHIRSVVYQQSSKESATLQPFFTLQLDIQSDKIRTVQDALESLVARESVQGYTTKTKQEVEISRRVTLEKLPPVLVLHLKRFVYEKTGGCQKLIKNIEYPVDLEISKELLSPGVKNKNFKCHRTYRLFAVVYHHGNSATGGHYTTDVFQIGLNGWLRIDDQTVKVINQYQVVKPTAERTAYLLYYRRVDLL
# Method in brief: as §1
# USP15 = target: T6, USP15 (UniProt Q9Y4E8)
# T6 sequence (whole entry): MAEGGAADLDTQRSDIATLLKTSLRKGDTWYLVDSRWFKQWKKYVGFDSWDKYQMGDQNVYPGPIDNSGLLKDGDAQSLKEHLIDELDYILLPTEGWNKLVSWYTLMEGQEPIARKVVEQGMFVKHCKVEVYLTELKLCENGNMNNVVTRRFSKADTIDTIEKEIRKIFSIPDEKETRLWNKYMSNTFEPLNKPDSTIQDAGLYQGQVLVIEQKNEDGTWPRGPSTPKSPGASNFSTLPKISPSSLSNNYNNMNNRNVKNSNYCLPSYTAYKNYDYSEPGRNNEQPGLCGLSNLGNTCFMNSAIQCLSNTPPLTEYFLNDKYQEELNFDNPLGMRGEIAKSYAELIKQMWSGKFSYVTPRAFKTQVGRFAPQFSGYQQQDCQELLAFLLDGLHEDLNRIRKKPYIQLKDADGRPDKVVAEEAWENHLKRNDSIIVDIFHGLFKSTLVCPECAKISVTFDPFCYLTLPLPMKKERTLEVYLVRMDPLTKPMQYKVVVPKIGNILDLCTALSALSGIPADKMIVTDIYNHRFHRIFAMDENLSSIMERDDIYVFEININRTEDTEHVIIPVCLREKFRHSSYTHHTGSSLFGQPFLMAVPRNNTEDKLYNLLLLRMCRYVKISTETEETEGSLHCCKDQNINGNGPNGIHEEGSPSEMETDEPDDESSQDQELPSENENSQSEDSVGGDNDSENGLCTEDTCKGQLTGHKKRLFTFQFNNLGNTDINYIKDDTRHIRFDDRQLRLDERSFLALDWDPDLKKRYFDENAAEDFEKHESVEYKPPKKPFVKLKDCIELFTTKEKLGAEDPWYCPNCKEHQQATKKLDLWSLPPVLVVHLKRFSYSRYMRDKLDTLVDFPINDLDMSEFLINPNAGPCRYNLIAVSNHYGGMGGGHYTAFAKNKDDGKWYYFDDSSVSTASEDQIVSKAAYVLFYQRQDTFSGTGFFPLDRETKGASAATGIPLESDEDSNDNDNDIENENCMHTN
# Method in brief: as §1
# USP16 = USP16 (UniProt Q9Y5T5)
# USP16, sequence (Q9Y5T5 whole entry, looked up): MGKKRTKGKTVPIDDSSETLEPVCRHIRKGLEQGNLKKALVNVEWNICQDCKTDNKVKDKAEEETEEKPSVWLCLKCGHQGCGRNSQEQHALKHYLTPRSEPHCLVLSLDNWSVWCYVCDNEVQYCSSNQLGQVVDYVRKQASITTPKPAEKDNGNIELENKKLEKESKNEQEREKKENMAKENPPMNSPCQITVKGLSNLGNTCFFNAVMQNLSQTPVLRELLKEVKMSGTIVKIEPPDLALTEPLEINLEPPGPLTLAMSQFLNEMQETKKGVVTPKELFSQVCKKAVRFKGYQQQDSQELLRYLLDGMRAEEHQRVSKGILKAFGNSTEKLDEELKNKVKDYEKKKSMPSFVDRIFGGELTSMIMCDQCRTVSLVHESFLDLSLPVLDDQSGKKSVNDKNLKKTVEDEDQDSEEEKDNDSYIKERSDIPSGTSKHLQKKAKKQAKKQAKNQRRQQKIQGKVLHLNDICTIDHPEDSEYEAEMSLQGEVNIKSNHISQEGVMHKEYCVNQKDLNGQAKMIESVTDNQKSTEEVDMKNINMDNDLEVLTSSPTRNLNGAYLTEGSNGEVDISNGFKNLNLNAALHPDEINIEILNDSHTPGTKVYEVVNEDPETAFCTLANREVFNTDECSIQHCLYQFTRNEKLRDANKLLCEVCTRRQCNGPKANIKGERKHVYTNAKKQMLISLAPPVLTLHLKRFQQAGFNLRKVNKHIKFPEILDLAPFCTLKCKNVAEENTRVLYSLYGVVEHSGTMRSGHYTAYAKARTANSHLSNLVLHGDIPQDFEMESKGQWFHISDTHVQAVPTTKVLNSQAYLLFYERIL
# Method in brief: as §1
smiles,measurement,setting,value
O=C(CCl)N1CCc2ccccc2C(O)C1 (stereo not given),log2 ratio of Biotin-Ahx-Ub-VS probe labelling,OTUD6B,-0.357
same,log2 ratio of Biotin-Ahx-Ub-VS probe labelling,OTUD7B,-1.21 (active)
same,log2 ratio of Biotin-Ahx-Ub-VS probe labelling,PRPF8,0.137
same,log2 ratio of Biotin-Ahx-Ub-VS probe labelling,PSMD7,-0.212
same,log2 ratio of Biotin-Ahx-Ub-VS probe labelling,UCHL1,-1.58 (active)
same,log2 ratio of Biotin-Ahx-Ub-VS probe labelling,UCHL3,-0.197
same,log2 ratio of Biotin-Ahx-Ub-VS probe labelling,UCHL5,-0.317
same,log2 ratio of Biotin-Ahx-Ub-VS probe labelling,USP10,-0.14
same,log2 ratio of Biotin-Ahx-Ub-VS probe labelling,USP15,-0.392
same,log2 ratio of Biotin-Ahx-Ub-VS probe labelling,USP16,0.132
